Holding throughout (test): PBM; 200 nM protein, PBS
Conditions in all cases: dsDNA, one strand shown

In test [1] the target is T1, SIX6 (Homo sapiens, UniProt O95475 114-200, L167I).
T1 sequence: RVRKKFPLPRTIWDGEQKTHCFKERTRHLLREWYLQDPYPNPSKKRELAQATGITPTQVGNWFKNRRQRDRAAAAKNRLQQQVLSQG

In test [2] the target is T2, SIX6 (Homo sapiens, UniProt O95475 114-200, L143V).
T2 sequence: T1 sequence with L30V, I54L

The target in test [3] is T3, SIX6 (Homo sapiens, UniProt O95475 114-200, H141N).
T3 sequence: T1 sequence with H28N, I54L

Test [4] concerns the target T4, SIX6 (Homo sapiens, UniProt O95475 114-200, T165P).
T4 sequence: T1 sequence with T52P, I54L

Test [5] concerns the target T5, SIX6 (Homo sapiens, UniProt O95475 114-200, L167M).
T5 sequence: T1 sequence with I54M

In test [6] the target is T6, SIX6 (Homo sapiens, UniProt O95475 114-200, L143M).
T6 sequence: T1 sequence with L30M, I54L

Test [7] addresses T7, SIX6 (Homo sapiens, UniProt O95475 114-200, L143I).
T7 sequence: T1 sequence with L30I, I54L

For test [8], the target named is T8, SIX6 (Homo sapiens, UniProt O95475 114-200, T165G).
T8 sequence: T1 sequence with T52G, I54L

Test [9] concerns the target T9, SIX6 (Homo sapiens, UniProt O95475 114-200, T139Q).
T9 sequence: T1 sequence with T26Q, I54L

Test [10] has as its target T10, SIX6 (Homo sapiens, UniProt O95475 114-200, T165A).
T10 sequence: T1 sequence with T52A, I54L

Test [11] deals with T11, SIX6 (Homo sapiens, UniProt O95475 114-200, L167V).
T11 sequence: T1 sequence with I54V

The target in test [12] is T12, SIX6 (Homo sapiens, UniProt O95475 114-200).
T12 sequence: T1 sequence with I54L

The target in test [13] is T13, SIX6 (Homo sapiens, UniProt O95475 114-200, T165I).
T13 sequence: T1 sequence with T52I, I54L

For test [14], the target named is NKX3-2 (Homo sapiens, UniProt P78367 192-278, P234S).
Chain of NKX3-2 (Homo sapiens, UniProt P78367 192-278, P234S) (P78367 192-278 P234S): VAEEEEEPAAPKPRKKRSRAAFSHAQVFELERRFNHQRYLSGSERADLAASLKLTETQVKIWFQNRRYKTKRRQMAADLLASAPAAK
The target of test [15] is NKX3-2 (Homo sapiens, UniProt P78367 192-278).
Chain of NKX3-2 (Homo sapiens, UniProt P78367 192-278) (P78367 192-278): as the sequence (P78367 192-278 P234S) above, with S43P counted along it

Residue numbers refer to the chain shown, from its start.

ATGACACC: the binding signal was 10.7 upbm affinity estimate (log intensity, higher = more binding, comparable within an allelic series) in [1]; 10.2 upbm affinity estimate (log intensity, higher = more binding, comparable within an allelic series) in test [2]; 11.1 upbm affinity estimate (log intensity, higher = more binding, comparable within an allelic series) in test [3]; 9.61 upbm affinity estimate (log intensity, higher = more binding, comparable within an allelic series) in [4]; 10.1 upbm affinity estimate (log intensity, higher = more binding, comparable within an allelic series) in test [5]; 10.7 upbm affinity estimate (log intensity, higher = more binding, comparable within an allelic series) in test [6]. The binding signal in test [7] was 10.4 upbm affinity estimate (log intensity, higher = more binding, comparable within an allelic series); in test [8], 11.4 upbm affinity estimate (log intensity, higher = more binding, comparable within an allelic series); in test [9] it was 11.3 upbm affinity estimate (log intensity, higher = more binding, comparable within an allelic series); in [10] it was 11.4 upbm affinity estimate (log intensity, higher = more binding, comparable within an allelic series); in test [11], 10.5 upbm affinity estimate (log intensity, higher = more binding, comparable within an allelic series); in [12] it was 10.9 upbm affinity estimate (log intensity, higher = more binding, comparable within an allelic series). Further, the binding signal in test [13] was 10.9 upbm affinity estimate (log intensity, higher = more binding, comparable within an allelic series).

For CCGCAGCG, the binding signal is 8.92 upbm affinity estimate (log intensity, higher = more binding, comparable within an allelic series) in test [1]; 8.95 upbm affinity estimate (log intensity, higher = more binding, comparable within an allelic series) in [2]; 8.92 upbm affinity estimate (log intensity, higher = more binding, comparable within an allelic series) in test [3]; 9.03 upbm affinity estimate (log intensity, higher = more binding, comparable within an allelic series) in test [4]; 8.98 upbm affinity estimate (log intensity, higher = more binding, comparable within an allelic series) in test [5]; 8.95 upbm affinity estimate (log intensity, higher = more binding, comparable within an allelic series) in test [6]. The binding signal is 8.96 upbm affinity estimate (log intensity, higher = more binding, comparable within an allelic series) in test [7]; 8.86 upbm affinity estimate (log intensity, higher = more binding, comparable within an allelic series) in test [8]; 8.88 upbm affinity estimate (log intensity, higher = more binding, comparable within an allelic series) in test [9]; 8.92 upbm affinity estimate (log intensity, higher = more binding, comparable within an allelic series) in [10]; 8.99 upbm affinity estimate (log intensity, higher = more binding, comparable within an allelic series) in [11]; 8.96 upbm affinity estimate (log intensity, higher = more binding, comparable within an allelic series) in test [12]. Besides, the binding signal in test [13] is 8.92 upbm affinity estimate (log intensity, higher = more binding, comparable within an allelic series).

For CGCAGAGC, the binding signal in [1] was 8.98 upbm affinity estimate (log intensity, higher = more binding, comparable within an allelic series); in test [2], 8.91 upbm affinity estimate (log intensity, higher = more binding, comparable within an allelic series); in [3], 8.85 upbm affinity estimate (log intensity, higher = more binding, comparable within an allelic series); in test [4], 9 upbm affinity estimate (log intensity, higher = more binding, comparable within an allelic series); in test [5] it was 8.82 upbm affinity estimate (log intensity, higher = more binding, comparable within an allelic series); in test [6], 8.9 upbm affinity estimate (log intensity, higher = more binding, comparable within an allelic series). Further, the binding signal was 8.9 upbm affinity estimate (log intensity, higher = more binding, comparable within an allelic series) in test [7]; 8.85 upbm affinity estimate (log intensity, higher = more binding, comparable within an allelic series) in test [8]; 8.88 upbm affinity estimate (log intensity, higher = more binding, comparable within an allelic series) in [9]; 8.97 upbm affinity estimate (log intensity, higher = more binding, comparable within an allelic series) in test [10]; 9.02 upbm affinity estimate (log intensity, higher = more binding, comparable within an allelic series) in test [11]; 8.83 upbm affinity estimate (log intensity, higher = more binding, comparable within an allelic series) in test [12]. For the same sequence, the binding signal in test [13] is 8.83 upbm affinity estimate (log intensity, higher = more binding, comparable within an allelic series); in test [14], 10.6 upbm affinity estimate (log intensity, higher = more binding, comparable within an allelic series); in test [15], 10.6 upbm affinity estimate (log intensity, higher = more binding, comparable within an allelic series).

On to GGGTATCA, for which the binding signal in test [1] is 11.7 upbm affinity estimate (log intensity, higher = more binding, comparable within an allelic series); in test [2], 10.5 upbm affinity estimate (log intensity, higher = more binding, comparable within an allelic series); in test [3], 11.7 upbm affinity estimate (log intensity, higher = more binding, comparable within an allelic series); in test [4] it was 9.44 upbm affinity estimate (log intensity, higher = more binding, comparable within an allelic series); in test [5], 11 upbm affinity estimate (log intensity, higher = more binding, comparable within an allelic series); in [6] it was 11.4 upbm affinity estimate (log intensity, higher = more binding, comparable within an allelic series). Besides, the binding signal was 10.6 upbm affinity estimate (log intensity, higher = more binding, comparable within an allelic series) in [7]; 11.8 upbm affinity estimate (log intensity, higher = more binding, comparable within an allelic series) in test [8]; 11.6 upbm affinity estimate (log intensity, higher = more binding, comparable within an allelic series) in [9]; 11.6 upbm affinity estimate (log intensity, higher = more binding, comparable within an allelic series) in test [10]; 11.6 upbm affinity estimate (log intensity, higher = more binding, comparable within an allelic series) in test [11]; 11.4 upbm affinity estimate (log intensity, higher = more binding, comparable within an allelic series) in [12]. Further, in test [13], the binding signal was 11.5 upbm affinity estimate (log intensity, higher = more binding, comparable within an allelic series).

For the sequence AGGGTATC, the binding signal in [1] is 11.2 upbm affinity estimate (log intensity, higher = more binding, comparable within an allelic series); in test [2], 10.2 upbm affinity estimate (log intensity, higher = more binding, comparable within an allelic series); in test [3] it was 11.2 upbm affinity estimate (log intensity, higher = more binding, comparable within an allelic series); in test [4], 9.36 upbm affinity estimate (log intensity, higher = more binding, comparable within an allelic series); in [5], 10.7 upbm affinity estimate (log intensity, higher = more binding, comparable within an allelic series); in [6], 11 upbm affinity estimate (log intensity, higher = more binding, comparable within an allelic series). For the same sequence, the binding signal is 10.4 upbm affinity estimate (log intensity, higher = more binding, comparable within an allelic series) in [7]; 11.4 upbm affinity estimate (log intensity, higher = more binding, comparable within an allelic series) in [8]; 11.4 upbm affinity estimate (log intensity, higher = more binding, comparable within an allelic series) in [9]; 11.1 upbm affinity estimate (log intensity, higher = more binding, comparable within an allelic series) in test [10]; 10.9 upbm affinity estimate (log intensity, higher = more binding, comparable within an allelic series) in test [11]; 11.1 upbm affinity estimate (log intensity, higher = more binding, comparable within an allelic series) in [12]. Further, in [13], the binding signal was 11 upbm affinity estimate (log intensity, higher = more binding, comparable within an allelic series).
